From the supplement of paper PMC10849652
Of roughly 7,900 targets only a part is listed; those with a hit were picked by preference. About 0.6% of all pairs of compound and target were hits.

Legend:
Assay in all cases: log2 fold change, soluble protein after heating vs DMSO (PISA); higher = thermal stabilisation; K562 cells, 10 uM, 30 min; active = over 0.2 and 3.5 SD of the protein, either way, in both replicates (recomputed)
[1] = compound: C1=CC=C(C=C1)[C@H](COC2=CC3=C(C=C2)NC(=O)N3)NC(=O)C4=CC=CN(C4=O)CC5=CC(=C(C=C5)F)F
Procedure, shortened: (§1)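 K562 cells at 2×10^6 cells/mL were treated for 30 min with 10 μM compound, and aliquots were heated for 3 min over 48°C-58°C before pooling. Extraction used PBS with 0.5% NP-40 at 4°C, and soluble protein was the supernatant after 21,000xg for 90 min, measured by TMTpro 16plex LC-MS/MS with channel sums equalised. Thermal stability values, relative to control samples and from duplicates, are log2 fold changes.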

[2] = compound: CC1=C(SC2=C1C(=N[C@H](C3=NN=C(N32)C)CC(=O)N)C4=CC=C(C=C4)Cl)C
Procedure, shortened: as §1

[3] = compound: CC1=C2C(=CC=C1)N=C(N(C2=O)C3=CC=CC=C3C)CN4C=NC5=C(N=CN=C54)N
Procedure, shortened: as §1

[4] = compound: Cc1sc2c(c1C)C(c1ccc(Cl)cc1)=N[C@@H](CC(=O)OC(C)(C)C)c1nnc(C)n1-2
Procedure, shortened: as §1

[5] = compound: c1ccc([C@@H]2C[C@H]2NC2CCNCC2)cc1
Procedure, shortened: as §1

Measured: log2 fold change

HTATIP2 isoform 3 (UniProt Q9BUP3)
UniProt Q9BUP3, sequence (Q9BUP3 whole entry, looked up): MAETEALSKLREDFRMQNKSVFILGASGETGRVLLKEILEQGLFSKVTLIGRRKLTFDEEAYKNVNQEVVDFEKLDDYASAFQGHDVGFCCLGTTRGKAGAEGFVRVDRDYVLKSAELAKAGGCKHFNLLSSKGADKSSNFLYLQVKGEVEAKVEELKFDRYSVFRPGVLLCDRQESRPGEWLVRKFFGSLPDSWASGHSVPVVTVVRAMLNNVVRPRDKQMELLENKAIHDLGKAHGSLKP
inactive: [1] 0.063 | [2] 0.031 | [3] 0.059 | [4] 0.028 | [5] -0.03

FANCD2 isoform 1 (UniProt Q9BXW9)
UniProt Q9BXW9, sequence (Q9BXW9 whole entry, looked up): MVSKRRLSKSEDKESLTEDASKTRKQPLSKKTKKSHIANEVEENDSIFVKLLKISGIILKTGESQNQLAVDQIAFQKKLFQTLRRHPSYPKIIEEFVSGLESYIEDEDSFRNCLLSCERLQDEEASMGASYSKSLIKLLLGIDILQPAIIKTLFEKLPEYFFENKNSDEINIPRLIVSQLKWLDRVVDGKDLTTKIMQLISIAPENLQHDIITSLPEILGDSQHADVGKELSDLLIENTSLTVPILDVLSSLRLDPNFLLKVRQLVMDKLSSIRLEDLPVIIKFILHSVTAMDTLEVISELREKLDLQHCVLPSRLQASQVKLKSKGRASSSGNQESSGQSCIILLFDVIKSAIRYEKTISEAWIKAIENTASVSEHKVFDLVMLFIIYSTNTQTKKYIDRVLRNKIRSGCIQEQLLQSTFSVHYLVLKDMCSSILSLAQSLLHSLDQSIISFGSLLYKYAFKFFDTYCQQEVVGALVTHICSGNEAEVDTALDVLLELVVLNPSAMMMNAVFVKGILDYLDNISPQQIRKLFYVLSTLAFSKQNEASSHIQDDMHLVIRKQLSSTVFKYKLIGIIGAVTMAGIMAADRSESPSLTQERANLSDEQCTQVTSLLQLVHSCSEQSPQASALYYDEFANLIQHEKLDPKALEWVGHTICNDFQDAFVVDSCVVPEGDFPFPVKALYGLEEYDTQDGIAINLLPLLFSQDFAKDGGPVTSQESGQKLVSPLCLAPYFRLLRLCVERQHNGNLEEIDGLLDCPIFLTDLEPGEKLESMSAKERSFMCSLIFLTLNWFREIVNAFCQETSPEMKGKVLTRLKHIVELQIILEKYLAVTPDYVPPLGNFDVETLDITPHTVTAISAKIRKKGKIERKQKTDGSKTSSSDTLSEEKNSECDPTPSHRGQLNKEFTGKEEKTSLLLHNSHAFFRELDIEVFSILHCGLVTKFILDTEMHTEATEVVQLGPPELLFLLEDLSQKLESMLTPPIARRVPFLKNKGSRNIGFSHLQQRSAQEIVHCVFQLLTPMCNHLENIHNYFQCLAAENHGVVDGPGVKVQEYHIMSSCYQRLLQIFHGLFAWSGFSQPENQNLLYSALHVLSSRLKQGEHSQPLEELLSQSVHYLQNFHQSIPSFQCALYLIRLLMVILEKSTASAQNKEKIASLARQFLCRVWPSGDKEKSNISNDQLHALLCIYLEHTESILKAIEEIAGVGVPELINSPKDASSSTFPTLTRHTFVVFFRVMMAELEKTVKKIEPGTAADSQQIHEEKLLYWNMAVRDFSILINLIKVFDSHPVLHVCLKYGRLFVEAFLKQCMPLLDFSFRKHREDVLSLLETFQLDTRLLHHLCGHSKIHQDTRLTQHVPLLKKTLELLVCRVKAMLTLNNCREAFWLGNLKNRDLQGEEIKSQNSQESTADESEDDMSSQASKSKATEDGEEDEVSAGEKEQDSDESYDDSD
inactive: [1] -0.018 | [2] 0.068 | [3] 0.159 | [4] -0.041 | [5] -0.009

GIGYF2 (UniProt Q6Y7W6)
UniProt Q6Y7W6, sequence (Q6Y7W6 whole entry, looked up): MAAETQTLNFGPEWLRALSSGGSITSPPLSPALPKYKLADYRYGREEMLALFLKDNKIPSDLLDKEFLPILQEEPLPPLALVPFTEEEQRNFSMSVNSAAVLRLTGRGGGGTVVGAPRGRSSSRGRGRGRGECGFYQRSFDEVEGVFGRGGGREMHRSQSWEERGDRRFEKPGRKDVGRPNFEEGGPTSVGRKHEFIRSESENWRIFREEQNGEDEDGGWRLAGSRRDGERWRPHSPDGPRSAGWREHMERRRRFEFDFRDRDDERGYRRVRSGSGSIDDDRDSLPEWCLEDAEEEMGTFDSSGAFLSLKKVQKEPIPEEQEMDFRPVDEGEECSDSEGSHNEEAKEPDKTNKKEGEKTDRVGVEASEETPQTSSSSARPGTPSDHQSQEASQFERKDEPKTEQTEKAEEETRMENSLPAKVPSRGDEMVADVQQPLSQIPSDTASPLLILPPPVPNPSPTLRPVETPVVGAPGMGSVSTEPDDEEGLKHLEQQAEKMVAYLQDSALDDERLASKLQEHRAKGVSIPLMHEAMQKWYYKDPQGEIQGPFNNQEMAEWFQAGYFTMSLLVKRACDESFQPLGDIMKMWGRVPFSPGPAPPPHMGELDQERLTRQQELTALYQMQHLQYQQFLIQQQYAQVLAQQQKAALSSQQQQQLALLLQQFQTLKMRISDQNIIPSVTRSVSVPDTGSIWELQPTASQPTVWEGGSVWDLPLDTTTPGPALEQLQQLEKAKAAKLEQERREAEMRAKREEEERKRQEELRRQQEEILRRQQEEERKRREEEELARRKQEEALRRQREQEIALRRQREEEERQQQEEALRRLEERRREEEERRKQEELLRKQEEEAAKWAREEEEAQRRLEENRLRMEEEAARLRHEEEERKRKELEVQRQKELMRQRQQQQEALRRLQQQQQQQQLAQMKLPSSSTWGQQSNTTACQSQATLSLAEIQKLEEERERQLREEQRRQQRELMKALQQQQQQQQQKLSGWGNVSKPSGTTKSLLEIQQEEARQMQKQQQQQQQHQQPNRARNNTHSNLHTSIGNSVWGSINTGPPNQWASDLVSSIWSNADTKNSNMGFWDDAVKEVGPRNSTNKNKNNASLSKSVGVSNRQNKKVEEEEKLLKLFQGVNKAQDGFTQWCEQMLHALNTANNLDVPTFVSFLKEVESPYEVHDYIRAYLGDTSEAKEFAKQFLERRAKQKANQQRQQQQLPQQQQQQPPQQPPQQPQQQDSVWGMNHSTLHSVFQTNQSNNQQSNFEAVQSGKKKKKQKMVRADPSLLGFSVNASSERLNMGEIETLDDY
inactive: [1] -0.006 | [2] 0.057 | [3] 0.057 | [4] 0.012 | [5] -0.046

IFT80 isoform 3 (UniProt Q9P2H3)
inactive: [1] -0.011 | [2] 0.052 | [3] 0.083 | [4] -0.036 | [5] -0.027

FASTKD1 (UniProt Q53R41)
inactive: [1] -0.038 | [2] 0.151 | [3] 0.013 | [4] 0.204 | [5] 0.07

GNAS (UniProt Q5JWF2)
inactive: [1] 0.016 | [2] -0.008 | [3] 0.045 | [4] -0.038 | [5] 0.013

GTF2B (UniProt Q00403)
inactive: [1] -0.036 | [2] 0.007 | [3] 0.154 | [4] 0.017 | [5] -0.002

GNB2 (UniProt P62879)
inactive: [1] 0.025 | [2] 0.045 | [3] 0.029 | [4] -0.09 | [5] -0.015

IFRD2 isoform 2 (UniProt Q12894)
inactive: [1] -0.013 | [2] -0.091 | [3] -0.055 | [4] 0.063 | [5] 0.061

GNL1 (UniProt P36915)
inactive: [1] -0.042 | [2] -0.007 | [3] 0.099 | [4] -0.037 | [5] -0.038

GNS (UniProt P15586)
inactive: [1] 0.037 | [2] 0.011 | [3] 0.013 | [4] -0.001 | [5] 0.027

HEXB (UniProt P07686)
inactive: [1] 0.028 | [2] 0.005 | [3] 0.064 | [4] -0.008 | [5] 0.016

FNTA (UniProt P49354)
inactive: [1] -0.009 | [2] -0.024 | [3] 0.02 | [4] 0.04 | [5] -0.009

GPKOW (UniProt Q92917)
inactive: [1] -0.133 | [2] 0.078 | [3] 0.076 | [4] 0 | [5] -0.015

FEN1 (UniProt P39748)
inactive: [1] -0.198 | [2] 0.097 | [3] 0.157 | [4] -0.009 | [5] -0.043

HNRNPH1 (UniProt P31943)
inactive: [1] -0.032 | [2] -0.007 | [3] 0.045 | [4] -0.015 | [5] -0.017

HAUS4 (UniProt Q9H6D7)
inactive: [1] 0.094 | [2] -0.066 | [3] 0.077 | [4] -0.021 | [5] -0.002

GNL3 (UniProt Q9BVP2)
inactive: [1] 0.101 | [2] 0.112 | [3] 0.164 | [4] -0.131 | [5] -0.053

FNTB (UniProt P49356)
inactive: [1] -0.034 | [2] 0.401 | [3] -0.017 | [4] 0.269 | [5] -0.044

GBE1 (UniProt Q04446)
inactive: [1] -0.116 | [2] 0.01 | [3] -0.009 | [4] 0.03 | [5] 0.008

IFT74 (UniProt Q96LB3)
inactive: [1] 0.134 | [2] 0.11 | [3] 0.163 | [4] 0.003 | [5] -0.069

HSPA8 (UniProt P11142)
UniProt P11142, sequence (P11142 whole entry, looked up): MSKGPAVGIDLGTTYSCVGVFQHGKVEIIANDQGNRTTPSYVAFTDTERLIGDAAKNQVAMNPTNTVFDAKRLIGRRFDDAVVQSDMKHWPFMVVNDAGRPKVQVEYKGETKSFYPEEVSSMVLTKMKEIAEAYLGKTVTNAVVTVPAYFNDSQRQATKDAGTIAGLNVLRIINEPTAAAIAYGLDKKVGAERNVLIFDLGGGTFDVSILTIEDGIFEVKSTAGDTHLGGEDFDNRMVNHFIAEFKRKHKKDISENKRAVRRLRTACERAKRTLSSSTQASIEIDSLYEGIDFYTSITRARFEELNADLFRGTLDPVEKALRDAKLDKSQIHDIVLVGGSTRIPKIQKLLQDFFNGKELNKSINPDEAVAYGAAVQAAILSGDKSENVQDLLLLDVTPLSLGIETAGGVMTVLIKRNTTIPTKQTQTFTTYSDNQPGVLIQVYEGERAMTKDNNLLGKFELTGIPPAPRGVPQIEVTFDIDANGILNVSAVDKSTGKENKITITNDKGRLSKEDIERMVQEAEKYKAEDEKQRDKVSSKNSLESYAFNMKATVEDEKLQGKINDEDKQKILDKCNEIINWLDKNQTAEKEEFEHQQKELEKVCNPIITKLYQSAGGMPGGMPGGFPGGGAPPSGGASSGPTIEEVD
inactive: [1] -0.019 | [2] -0.032 | [3] -0.02 | [4] 0.005 | [5] -0.008

GOLPH3 (UniProt Q9H4A6)
inactive: [1] -0.035 | [2] 0.06 | [3] 0.04 | [4] -0.077 | [5] -0.021

HK2 (UniProt P52789)
inactive: [1] -0.006 | [2] 0.045 | [3] 0.007 | [4] -0.025 | [5] -0.016

GDI1 (UniProt P31150)
inactive: [1] -0.025 | [2] 0.054 | [3] 0.043 | [4] -0.022 | [5] -0.025

GSTT1 (UniProt P30711)
inactive: [1] 0.032 | [2] 0.121 | [3] 0.165 | [4] -0.146 | [5] 0.026

HADHA (UniProt P40939)
inactive: [1] -0.218 | [2] 0.254 | [3] 0.214 | [4] 0.256 | [5] -0.051

H2AZ1 (UniProt P0C0S5)
inactive: [1] 0.12 | [2] -0.153 | [3] -0.247 | [4] -0.021 | [5] 0.123

HOMER1 (UniProt Q86YM7)
inactive: [1] -0.08 | [2] 0.035 | [3] 0.02 | [4] -0.005 | [5] 0.007

HLTF (UniProt Q14527)
inactive: [1] 0.003 | [2] 0.012 | [3] 0.062 | [4] 0 | [5] -0.001

GPD1 (UniProt P21695)
inactive: [1] 0.095 | [2] 0.028 | [3] 0.123 | [4] -0.019 | [5] -0.238

GEMIN6 (UniProt Q8WXD5)
inactive: [1] 0.027 | [2] -0.111 | [3] -0.053 | [4] -0.113 | [5] -0.063

HIP1R (UniProt O75146)
inactive: [1] -0.038 | [2] 0.061 | [3] 0.1 | [4] -0.031 | [5] -0.02

HRC (UniProt P23327)
inactive: [1] 0.026 | [2] -0.042 | [3] 0.055 | [4] 0.014 | [5] 0.033

HMGB3 (UniProt O15347)
inactive: [1] -0.005 | [2] 0.022 | [3] -0.03 | [4] -0.055 | [5] -0.033

FIBP (UniProt O43427)
inactive: [1] 0.091 | [2] 0.152 | [3] 0.042 | [4] -0.105 | [5] -0.011

FECH isoform 2 (UniProt P22830)
inactive: [1] 0.008 | [2] 0.03 | [3] 0.023 | [4] -0.07 | [5] -0.08

HIST2H3A (UniProt Q71DI3)
inactive: [1] 0.068 | [2] -0.153 | [3] -0.266 | [4] -0.221 | [5] 0.192

GLS (UniProt O94925)
inactive: [1] -0.022 | [2] 0.114 | [3] 0.138 | [4] 0.013 | [5] 0.082

FKBP7 (UniProt Q9Y680)
UniProt Q9Y680, sequence (Q9Y680 whole entry, looked up): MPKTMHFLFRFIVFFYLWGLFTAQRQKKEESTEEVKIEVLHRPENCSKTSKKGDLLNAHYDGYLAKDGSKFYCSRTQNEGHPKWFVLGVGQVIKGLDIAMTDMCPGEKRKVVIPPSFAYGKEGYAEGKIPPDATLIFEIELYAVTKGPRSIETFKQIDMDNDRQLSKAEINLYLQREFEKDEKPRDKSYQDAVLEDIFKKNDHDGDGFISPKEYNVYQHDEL
inactive: [1] -0.027 | [2] 0.005 | [3] 0.091 | [4] 0.009 | [5] 0.102

FAT1 (UniProt Q14517)
inactive: [1] -0.059 | [2] -0.038 | [3] 0.126 | [4] -0.071 | [5] 0.155

GLB1 (UniProt P16278)
UniProt P16278, sequence (P16278 whole entry, looked up): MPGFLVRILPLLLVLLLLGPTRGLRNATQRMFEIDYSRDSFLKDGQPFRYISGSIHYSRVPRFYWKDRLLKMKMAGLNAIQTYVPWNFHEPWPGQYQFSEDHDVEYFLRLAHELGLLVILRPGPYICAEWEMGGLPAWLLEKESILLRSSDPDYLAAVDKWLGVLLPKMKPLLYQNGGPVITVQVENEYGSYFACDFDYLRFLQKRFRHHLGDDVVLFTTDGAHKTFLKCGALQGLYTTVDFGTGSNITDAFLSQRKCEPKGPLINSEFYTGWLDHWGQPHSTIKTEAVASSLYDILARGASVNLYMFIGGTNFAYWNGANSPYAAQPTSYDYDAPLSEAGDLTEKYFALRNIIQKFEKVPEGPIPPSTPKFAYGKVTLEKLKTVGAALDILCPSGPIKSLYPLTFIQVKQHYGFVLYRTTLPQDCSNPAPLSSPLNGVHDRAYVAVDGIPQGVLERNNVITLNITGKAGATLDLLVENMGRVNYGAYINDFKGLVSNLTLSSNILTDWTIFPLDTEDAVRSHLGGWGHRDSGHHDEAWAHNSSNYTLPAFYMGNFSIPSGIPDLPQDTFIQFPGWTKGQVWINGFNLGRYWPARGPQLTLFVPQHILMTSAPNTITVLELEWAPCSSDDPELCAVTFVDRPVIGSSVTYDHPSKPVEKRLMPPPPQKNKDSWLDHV
inactive: [1] 0.042 | [2] -0.065 | [3] 0.011 | [4] -0.043 | [5] 0.026

GDPD1 (UniProt Q8N9F7)
inactive: [1] -0.054 | [2] 0.003 | [3] 0.057 | [4] -0.024 | [5] 0.034

GLIPR2 (UniProt Q9H4G4)
UniProt Q9H4G4, sequence (Q9H4G4 whole entry, looked up): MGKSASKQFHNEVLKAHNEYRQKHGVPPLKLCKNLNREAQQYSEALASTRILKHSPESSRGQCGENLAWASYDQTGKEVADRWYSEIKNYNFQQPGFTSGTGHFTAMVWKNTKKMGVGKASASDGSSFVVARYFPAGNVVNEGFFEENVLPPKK
inactive: [1] -0.092 | [2] -0.091 | [3] -0.009 | [4] 0.028 | [5] -0.017

HMOX2 (UniProt P30519)
UniProt P30519, sequence (P30519 whole entry, looked up): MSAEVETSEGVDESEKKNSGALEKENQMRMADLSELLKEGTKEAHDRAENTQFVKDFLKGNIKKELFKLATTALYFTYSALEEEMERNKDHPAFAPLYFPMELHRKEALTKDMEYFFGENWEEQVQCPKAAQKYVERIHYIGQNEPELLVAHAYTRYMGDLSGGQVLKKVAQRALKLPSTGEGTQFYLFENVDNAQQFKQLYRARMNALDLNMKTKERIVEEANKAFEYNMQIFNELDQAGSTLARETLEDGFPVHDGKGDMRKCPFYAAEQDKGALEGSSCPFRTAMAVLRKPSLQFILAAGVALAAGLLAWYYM
inactive: [1] 0.024 | [2] 0.035 | [3] 0.169 | [4] 0.047 | [5] -0.036

HIC2 (UniProt Q96JB3)
inactive: [1] 0.163 | [2] -0.053 | [3] -0.048 | [4] 0.205 | [5] 0.078

HOOK3 (UniProt Q86VS8)
inactive: [1] -0.065 | [2] -0.003 | [3] 0.018 | [4] 0 | [5] 0.024

FUT8 (UniProt Q9BYC5)
inactive: [1] 0 | [2] 0.068 | [3] -0.06 | [4] -0.168 | [5] 0.049

H2AFX (UniProt P16104)
inactive: [1] 0.103 | [2] -0.353 | [3] -0.374 | [4] -0.043 | [5] 0.206

IFI30 (UniProt P13284)
inactive: [1] -0.066 | [2] 0.01 | [3] -0.06 | [4] 0.004 | [5] 0.048

FAM91A1 (UniProt Q658Y4)
inactive: [1] 0 | [2] 0.04 | [3] 0.028 | [4] 0.013 | [5] -0.043

GOLGA8R (UniProt I6L899)
inactive: [1] 0.106 | [2] 0.211 | [3] 0.326 | [4] 0.043 | [5] -0.003

IDI1 isoform 2 (UniProt Q13907)
inactive: [1] -0.024 | [2] 0.024 | [3] 0.037 | [4] 0.003 | [5] -0.007
